Test results taken from PubChem BioAssay.
Calls of active or inactive are those of the source.

How the values were obtained:
[1] = small molecules captured by biotinylated probe aFSTL3 – biochemical, small-molecule microarray, fluorescence 635/667, stem cell growth factor project, primary screen (AID 1064); details: higher = more signal;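 further: measures binding of the biotinylated anti-FSTL3 antibody to printed compounds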
[2] = binders from COS7 lysate, DM2A8 probe, primary screen, torsin A project, cell lysate, small-molecule microarray, fluorescence 635/667 (AID 1065); details: higher = more signal, COS7 lysate expressing mutant human TOR1A
[3] = small molecules captured by biotinylated probe aFGF2 – biochemical, small-molecule microarray, fluorescence 635/667, stem cell growth factor project, primary screen (AID 1067); details: higher = more signal;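 further: measures binding of biotinylated aFGF2 protein to printed compounds on slides; z-score merges feature fluorescence and signal-to-noise across triplicate slides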
[4] = small molecules captured by biotinylated probe aFGF10 – biochemical, small-molecule microarray, fluorescence 635/667, stem cell growth factor project, primary screen (AID 1071); details: higher = more signal;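 further: score merges 667 nm spot intensity and signal to noise from triplicate slides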
[5] = biological target: Neurogenic locus notch homolog protein 2 (Homo sapiens) (UniProt Q04721); assay: small molecules binding Notch2 protein – biochemical, small-molecule microarray, 635 nm fluorescence, stem cell growth factors, primary screen (AID 1073); details: higher = more signal
[6] = biological target: Pro-neuregulin-1, membrane-bound isoform (Homo sapiens) (UniProt Q02297); assay: small molecules binding neuregulin-1 protein – biochemical, small-molecule microarray, fluorescence 635/667, psychiatric disease protein project, primary screen (AID 1075); details: NRG1 binding, 635 nm fluorescence, higher = more signal;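 further: score combines 667 nm spot fluorescence with signal to noise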
[7] = test system: Neuregulin-1 EGF-like domain; assay: small molecules binding NRG1 EGF domain – biochemical, small-molecule microarray, 635 nm fluorescence, primary screen (AID 1081); details: higher = more signal;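 further: binding of the protein to compounds printed on small-molecule microarray slides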
[8] = FRG1 expression reporter modulators in myotubes – cell-based, C2C12 myotubes, firefly/Renilla luciferase, luminescence, FRG1 inhibition for FSHD, primary screen (AID 1084); details: FRG1 promoter luciferase, higher = more signal, called active from +8 up or from −8 down
[9] = small molecules captured by biotinylated probe aFST – biochemical, small-molecule microarray, fluorescence 635/667, stem cell growth factor project, primary screen (AID 1086); details: higher = more signal;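 further: score merges 667 nm fluorescence with signal-to-noise of each printed compound spot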
[10] = binders of probe aHhip on microarray, primary screen, stem cell growth factor project, biochemical, small-molecule microarray, fluorescence 635/667 (AID 1087); details: higher = more signal;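 further: score merges spot fluorescence at 667nm with spot signal to noise ratio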

Sequence of Neurogenic locus notch homolog protein 2 (Homo sapiens) (Q04721 whole entry, looked up, canonical isoform): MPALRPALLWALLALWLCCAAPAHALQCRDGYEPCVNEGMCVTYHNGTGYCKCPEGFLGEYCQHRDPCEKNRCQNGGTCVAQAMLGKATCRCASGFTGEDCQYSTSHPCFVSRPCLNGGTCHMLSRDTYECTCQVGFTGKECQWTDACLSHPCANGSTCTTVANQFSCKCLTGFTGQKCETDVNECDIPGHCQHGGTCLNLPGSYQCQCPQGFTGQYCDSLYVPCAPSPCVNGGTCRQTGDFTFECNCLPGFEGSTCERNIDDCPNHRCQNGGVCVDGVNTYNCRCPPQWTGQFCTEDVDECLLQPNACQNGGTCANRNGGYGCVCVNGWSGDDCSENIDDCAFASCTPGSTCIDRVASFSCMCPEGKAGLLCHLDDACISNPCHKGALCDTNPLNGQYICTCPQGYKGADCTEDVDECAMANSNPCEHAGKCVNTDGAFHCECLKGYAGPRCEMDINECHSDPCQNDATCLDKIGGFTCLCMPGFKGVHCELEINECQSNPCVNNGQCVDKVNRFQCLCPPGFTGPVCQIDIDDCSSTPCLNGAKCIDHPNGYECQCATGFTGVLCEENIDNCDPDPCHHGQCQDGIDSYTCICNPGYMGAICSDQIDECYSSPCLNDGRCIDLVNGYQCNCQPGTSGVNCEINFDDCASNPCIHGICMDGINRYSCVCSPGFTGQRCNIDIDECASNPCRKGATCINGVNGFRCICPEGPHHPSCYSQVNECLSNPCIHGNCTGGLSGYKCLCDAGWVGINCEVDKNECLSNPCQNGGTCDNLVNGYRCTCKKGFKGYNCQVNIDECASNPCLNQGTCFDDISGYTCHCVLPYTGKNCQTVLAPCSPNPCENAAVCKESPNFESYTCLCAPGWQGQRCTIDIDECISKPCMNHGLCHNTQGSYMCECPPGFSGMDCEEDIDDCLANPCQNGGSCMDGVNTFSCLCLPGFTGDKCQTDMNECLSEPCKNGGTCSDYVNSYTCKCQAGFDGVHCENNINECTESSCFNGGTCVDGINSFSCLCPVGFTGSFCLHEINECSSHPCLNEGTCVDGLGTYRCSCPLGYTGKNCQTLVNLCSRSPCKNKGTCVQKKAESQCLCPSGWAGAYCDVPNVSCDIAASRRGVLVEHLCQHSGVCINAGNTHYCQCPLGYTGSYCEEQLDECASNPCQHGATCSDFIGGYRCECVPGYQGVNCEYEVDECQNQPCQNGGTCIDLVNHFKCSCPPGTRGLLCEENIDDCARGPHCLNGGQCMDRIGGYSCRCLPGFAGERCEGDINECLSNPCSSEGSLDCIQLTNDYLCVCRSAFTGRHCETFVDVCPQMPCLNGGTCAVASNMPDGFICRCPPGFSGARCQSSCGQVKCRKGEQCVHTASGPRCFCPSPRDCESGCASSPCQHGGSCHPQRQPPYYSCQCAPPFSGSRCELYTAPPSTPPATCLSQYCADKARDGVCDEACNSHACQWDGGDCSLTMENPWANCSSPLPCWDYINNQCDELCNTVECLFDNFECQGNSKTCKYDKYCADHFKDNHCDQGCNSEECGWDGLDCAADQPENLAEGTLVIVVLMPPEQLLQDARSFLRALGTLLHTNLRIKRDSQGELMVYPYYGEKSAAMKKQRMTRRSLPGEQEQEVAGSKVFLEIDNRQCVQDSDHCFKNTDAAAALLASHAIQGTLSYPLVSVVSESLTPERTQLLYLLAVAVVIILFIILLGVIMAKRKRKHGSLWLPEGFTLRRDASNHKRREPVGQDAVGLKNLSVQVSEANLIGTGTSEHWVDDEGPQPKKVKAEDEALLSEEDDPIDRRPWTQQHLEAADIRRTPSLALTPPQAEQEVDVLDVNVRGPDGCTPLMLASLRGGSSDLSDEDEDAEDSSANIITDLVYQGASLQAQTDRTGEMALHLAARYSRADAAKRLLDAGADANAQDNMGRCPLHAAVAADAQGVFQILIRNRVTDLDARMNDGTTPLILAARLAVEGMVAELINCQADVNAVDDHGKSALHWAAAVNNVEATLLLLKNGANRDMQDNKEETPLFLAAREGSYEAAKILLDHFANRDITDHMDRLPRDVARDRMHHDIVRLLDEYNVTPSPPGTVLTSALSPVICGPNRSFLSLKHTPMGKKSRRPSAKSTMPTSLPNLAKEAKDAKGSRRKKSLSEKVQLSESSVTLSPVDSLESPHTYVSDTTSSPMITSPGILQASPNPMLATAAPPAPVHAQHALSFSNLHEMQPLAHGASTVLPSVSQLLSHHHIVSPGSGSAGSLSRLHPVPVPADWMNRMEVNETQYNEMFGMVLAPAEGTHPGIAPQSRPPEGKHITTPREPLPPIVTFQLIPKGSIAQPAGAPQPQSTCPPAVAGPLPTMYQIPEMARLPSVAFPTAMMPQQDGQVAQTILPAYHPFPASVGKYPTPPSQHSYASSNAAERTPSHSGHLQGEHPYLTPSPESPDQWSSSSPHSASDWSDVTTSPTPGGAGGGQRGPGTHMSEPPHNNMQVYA
Sequence of Pro-neuregulin-1, membrane-bound isoform (Homo sapiens) (Q02297 whole entry, looked up, the tested form may be a part, canonical isoform): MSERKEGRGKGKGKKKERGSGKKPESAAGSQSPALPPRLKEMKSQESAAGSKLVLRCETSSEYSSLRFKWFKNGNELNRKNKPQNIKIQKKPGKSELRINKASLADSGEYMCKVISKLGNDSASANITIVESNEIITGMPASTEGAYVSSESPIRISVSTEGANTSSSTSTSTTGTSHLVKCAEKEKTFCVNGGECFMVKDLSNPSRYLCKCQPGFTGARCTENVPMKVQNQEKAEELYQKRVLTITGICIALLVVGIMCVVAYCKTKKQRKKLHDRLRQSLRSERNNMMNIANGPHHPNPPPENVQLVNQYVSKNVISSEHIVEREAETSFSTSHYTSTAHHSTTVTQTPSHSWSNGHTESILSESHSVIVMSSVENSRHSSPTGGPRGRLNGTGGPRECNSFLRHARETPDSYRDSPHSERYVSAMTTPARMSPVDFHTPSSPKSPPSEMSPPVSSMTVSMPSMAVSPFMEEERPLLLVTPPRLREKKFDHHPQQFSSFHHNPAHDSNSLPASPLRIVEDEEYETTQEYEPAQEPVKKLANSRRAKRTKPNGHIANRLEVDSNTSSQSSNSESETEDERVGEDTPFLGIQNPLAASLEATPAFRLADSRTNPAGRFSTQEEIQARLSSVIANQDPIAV

SMILES	composite z-score [1]	composite z-score [2]	composite z-score [3]	composite z-score [4]	composite z-score [5]	composite z-score [6]	composite z-score [7]	z-score [8]	composite z-score [9]	composite z-score [10]
COCCCNC(=O)[C@]1(CCC(=O)OC(C)(C)C)N=C(c2ccc(OCCCO)cc2)O[C@@H]1c1ccccc1CN=[N+]=[N-]	0.175	1.19	0.042	1.27	0.96	0.732	1.41	4.82 (inactive)	0.728	0.107
CC(C)=CCN[C@H](CO)c1ccccc1	-0.122	-0.428	-0.0732	0.897	0.794	-0.419	0.249	1.07 (inactive)	-0.0489	0.0129
C=CCOC(=O)[C@H]1[C@@H]2C(=O)O[C@@H](c3ccccc3)[C@@H](c3ccccc3)N2[C@@H](c2ccc(OCCOC(=O)[C@H]3C[C@H]4C(=O)N[C@@H](CCCCNC(C)=O)C(=O)N4[C@H]3c3ccc(O)cc3)cc2)[C@]12C(=O)Nc1ccc(I)cc12	-0.37	0.517	0.0126	0.169	0.791	0.349	1.14	0.136 (inactive)	1.3	0.312
CCOC(=O)C[C@H]1[C@H](OC(=O)c2ccc(C(=O)c3ccccc3)cc2)[C@@H](NC(=O)c2ccc3ccccc3c2)c2cc(OCCCO)ccc2N1C(=O)Cc1ccc(OC)cc1	-0.242	0.151	-0.146	0.66	0.361	0.401	0.107	-0.314 (inactive)	0.441	-0.0645
CC(C)C(CO)N1C(=O)[C@@H]2C3C(=O)OCCC/C=C\[C@H]3OC23C=CCN(CCN2CCOCC2)C(=O)[C@@H]13 (stereo not given in full)	-0.364	-0.306	-0.116	-0.294	-0.853	-0.197	0.366	1.3 (inactive)	-0.139	0.0623
CC(C)C(O)C1C=CC2C(=O)N(c3ccccc3)C(=O)C2N1Nc1ccc([N+](=O)[O-])cc1 (stereo not given)	0.549	-0.0664	0.0485	0.569	0.951	1.34	0.8	1.07 (inactive)	0.886	-0.214
C=C(COC)/C(=C/C[C@@H](OC(=O)c1ccncc1)c1ccc(CO)o1)c1cc(C(=O)OC)ccc1OC	-0.496	0.699	-0.0451	0.833	1.38	0.97	1.26	-1.38 (inactive)	0.458	-0.0994
N#Cc1ccc(NN2C(C(O)C(c3ccccc3)c3ccccc3)C=CC3C(=O)N(c4ccccc4)C(=O)C32)cc1 (stereo not given)	0.223	0.135	-0.0462	0.952	1.65	1.77	1.15	-0.621 (inactive)	1.93	0.0585
CCCCCCc1nc(-c2ccc(OC)nc2)cc2c1[Si](C(C)C)(C(C)C)O[C@H]2c1ccccc1	-0.16	-0.0924	0.0131	0.0809	0.144	-0.384	-0.821	-0.566 (inactive)	-0.546	-0.146
CC(C)NC(=O)[C@@]1(C)c2ccccc2C(=O)N(Cc2cc(C(F)(F)F)cc(C(F)(F)F)c2)[C@H]1c1ccc(CO)cc1	0.43	-1.42	-0.128	-0.477	-0.753	0.353	1.27	-1.38 (inactive)	-0.213	-0.374
CCCC[C@@H]1C[C@H]1[C@@H](NC(=O)c1ccccc1)c1ccc(C(=O)OC)cc1	1.37	-0.0965	-0.0273	-0.282	-0.547	-0.273	-0.544	0.191 (inactive)	-0.303	0.35
COc1ccc(C(=O)Nc2ccc(CN3C(=O)[C@]4(O[C@H](CCO)[C@@H]([Si](C)(C)c5ccc(OC)cc5)[C@@H]4C)c4ccccc43)cc2)cc1	-0.329	0.0876	-0.087	0.245	0.561	0.77	0.836	-4.05 (inactive)	0.305	0.432
COC(=O)C[C@H]1O[C@]2(C(=O)N(C)c3ccccc32)[C@@H](C)[C@@H]1[Si](C)(C)F	-0.54	0.109	-0.131	0.626	0.423	-0.133	0.346	-1.35 (inactive)	-0.0253	0.141
COC(=O)[C@@]1(Cc2ccc(F)cc2)[C@H]2c3cc(C(=O)N(C)C)n(Cc4cc(F)c(F)c(F)c4)c3C[C@H]2CN1C(=O)c1ccccc1	0.293	-0.528	0.261	0.593	1.77	1.61	0.971	0.621 (inactive)	1.88	0.142
O=C1O[C@@H](c2ccccc2)[C@@H](c2ccccc2)N2[C@@H](c3ccccc3OCCO)[C@]3(C(=O)Nc4ccccc43)[C@@H](C(=O)Nc3nc4ccccc4s3)[C@H]12	0.0741	0.581	0.0566	0.841	1.15	2.01	1.26	-1.26 (inactive)	0.247	-0.329
O=C1OCCC/C=C\[C@H]2OC34C=CCN(Cc5ccccc5)C(=O)[C@H]3N(CCCO)C(=O)[C@@H]4C12 (stereo not given in full)	0.985	2.29	-0.145	-0.458	-1.15	0.822	0.703	0.308 (inactive)	-0.572	-0.0994
O=C1c2ccccc2[C@](Cc2ccccc2I)(C(=O)NCCN2CCOCC2)[C@H](c2ccc(CO)cc2)N1C1CCCCC1	0.446	0.473	-0.0181	0.352	1.39	0.738	1.22	-4.42 (inactive)	1.19	0.259

SMILES	composite z-score [1]	composite z-score [2]	composite z-score [3]	composite z-score [4]	composite z-score [5]	composite z-score [6]	composite z-score [7]	z-score [8]	composite z-score [9]	composite z-score [10]
C=CC[C@@]1(C(=O)NCCN2CCOCC2)N=C(c2ccc(OCCCO)cc2)O[C@@H]1c1ccccc1N=[N+]=[N-]	1.4	-0.355	-0.119	0.686	0.322	1.37	1.03	2.98 (inactive)	0.803	-0.0645
C=CCNC(=O)[C@@H]1[C@H]2C(=O)O[C@H](c3ccccc3)[C@H](c3ccccc3)N2[C@H](c2ccccc2OCCO)[C@@]12C(=O)N(C(=O)OCCOC)c1ccccc12	0.599	0.603	-0.107	0.73	1.32	0.848	1.29	-0.0386 (inactive)	0.562	0.621
COCCOC(=O)N1C(=O)[C@@]2(c3cc(C#Cc4ccc(OC)cc4)ccc31)[C@H](c1ccccc1OCCO)N1[C@H](c3ccccc3)[C@H](c3ccccc3)OC(=O)[C@H]1[C@@H]2C(=O)NC[C@H](O)c1ccccc1	-0.532	0.579	-0.0744	0.514	1.09	1.12	1.3	0.19 (inactive)	0.499	-0.0346
CN(C)C(=O)[C@]1(Cc2ccccc2N=[N+]=[N-])N=C(c2ccc(OCCCO)cc2)O[C@@H]1c1ccccc1N=[N+]=[N-]	0.0009	0.827	0.0155	0.183	1.47	1.01	1.26	-1.74 (inactive)	1.15	0.0373
CC(C)N1C(=O)c2ccccc2[C@](C)(C(=O)NCCN2CCOCC2)[C@@H]1c1ccc(CO)cc1	0.755	0.779	-0.104	-1.08	-0.879	1.76	0.728	0.185 (inactive)	-0.527	-0.306
C=CCN1C(=O)[C@]2(O[C@H](CCn3cc([C@H](O)c4ccccc4)nn3)[C@@H]([Si](C)(C)c3ccc(OC)cc3)[C@@H]2C)c2cc(N3CCC3=O)ccc21	-0.0453	0.334	0.0087	0.679	-0.255	1.9	1.14	-1.43 (inactive)	-0.282	0.0505
COCCOC(=O)N1C(=O)[C@@]2(c3cc(C#CCNC(N)=O)ccc31)[C@H](C(=O)Nc1nc3ccccc3s1)[C@H]1C(=O)O[C@H](c3ccccc3)[C@H](c3ccccc3)N1[C@@H]2c1ccc(OCCO)cc1	1.02	0.103	0.0346	1.05	0.486	0.357	0.331	6.33 (inactive)	0.84	-0.226
CC(C)NC(=O)[C@@]1(c2ccc([N+](=O)[O-])cc2)CC(=O)N(C2CCCCC2)[C@@H]1c1ccc(CO)cc1I	1.12	0.586	-0.0548	-0.0891	-0.0016	0.662	1.12	0.286 (inactive)	0.178	0.426
CCCCCCc1nc(-c2cc(C)c(OC)c(C)c2)cc2c1[Si](C(C)C)(C(C)C)OC2	0.0546	-0.375	-0.0507	-0.278	-0.274	-0.405	-0.449	0.515 (inactive)	-0.272	0.35
[N-]=[N+]=NCc1ccccc1C[C@]1(C(=O)N2CCCCC2)N=C(c2ccc(OCCCO)cc2)O[C@H]1c1ccccc1N=[N+]=[N-]	0.643	0.133	0.158	0.816	1.3	1.57	1.1	-1.99 (inactive)	0.637	-0.233
C=C[C@H](C)[C@@H](OC(=O)Nc1ccc(OC)cc1)c1ccc(O)c2ccccc12	0.358	0.357	-0.142	-0.225	-1.53	0.3	1.27	4.09 (inactive)	-0.344	-0.37
COC(=O)C(CC#Cc1ccc2c(c1)[C@]1(C(=O)N2)[C@H](C(=O)Nc2nc3ccccc3s2)[C@H]2C(=O)O[C@H](c3ccccc3)[C@H](c3ccccc3)N2[C@@H]1c1ccccc1OCCO)C(=O)OC	0.0102	0.628	0.0941	1.12	1.26	1.07	1.31	1.43 (inactive)	0.709	-0.0296
COC(=O)[C@]1(CCC(=O)OC(C)(C)C)N=C(c2ccc(OCCCO)cc2)O[C@@H]1c1ccccc1CN=[N+]=[N-]	0.995	-0.0569	-0.0073	0.0301	0.53	0.971	1.14	-3.06 (inactive)	0.773	-0.169
O=C(NCCN1CCOCC1)C1N=C(c2ccc(OCCCO)cc2)N(c2ccccc2)O1 (stereo not given)	0.377	1.4	0.071	0.318	1.48	0.561	1.3	4.31 (inactive)	0.524	0.075
COC(=O)[C@H](Cc1ccccc1)N1CC2=C[C@@H](C3CC3)n3c(=O)n(C)c(=O)n3[C@H]2[C@@H]1[C@@H](O)Cc1ccccc1	-0.575	1.5	0.0066	0.369	0.319	0.323	0.997	0.892 (inactive)	0.559	-0.296
C=C(/C(=C/C[C@H](OC(C)=O)c1ccccc1OCCO)c1cnc2ccccc2c1)C(C)C	0.168	0.126	-0.0419	0.324	0.775	0.586	0.87	-0.607 (inactive)	0.0254	0.0274
